For 7 targets, log2 fold change results are on record in the supplement of paper PMC10849652.

Holding throughout (test): log2 fold change, soluble protein after heating vs DMSO (PISA); higher = thermal stabilisation; K562 cells, 10 uM, 30 min; active = over 0.2 and 3.5 SD of the protein, either way, in both replicates (recomputed)
Compound in test [1]: CC1=C(C=C(C=C1)NC(=O)C2=CC(=CC=C2)C(C)(C)C#N)NC3=CC4=C(C=C3)N=CN(C4=O)C
The essentials: (§1)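 For each measurement, 10 μM compound was applied for 30 min to K562 cells at 2×10^6 cells/mL. Aliquots were heated for 3 min across 48°C-58°C, pooled, and extracted in PBS with 0.5% NP-40 at 4°C; the supernatant after 21,000xg for 90 min was soluble protein. This was quantified by TMTpro 16plex LC-MS/MS with channel sums equalised, and thermal stability was reported relative to control samples from duplicates, on a log2 fold-change scale.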

Compound in test [2]: CC1=C(C=C(C=C1)NC(=O)C2=CC(=CC=C2)N(C)C)NC(=O)C3=CC=C(C=C3)O
The method, boiled down:
as §1

Compound in test [3]: CC1=CC=C(C=C1)SC2=C3C=C(SC3=CN=C2)C(=O)N
The essentials:
as §1

Compound in test [4]: CC1=NC(=CC=C1)C2=C(N=C(N2)C(C)(C)C)C3=CC4=NC=CN=C4C=C3
The method, boiled down:
as §1

Compound in test [5]: CCCCN(Cc1ccc(C(=O)NO)cc1)C(=O)Nc1ccccc1 [Nexturastat A]
The essentials:
as §1

Compound in test [6]: CCCS(=O)(=O)Nc1ccc(F)c(C(=O)c2c[nH]c3ncc(-c4ccc(Cl)cc4)cc23)c1F [vemurafenib]
The essentials: as §1

Compound in test [7]: CCCS(=O)(=O)Nc1ccc(F)c(C(=O)c2c[nH]c3ncc(Cl)cc23)c1F
The essentials: as §1

Compound in test [8]: CCCc1cc(C)[nH]c(=O)c1CNC(=O)c1cc(-c2ccnc(N3CCN(C)CC3)c2)cc2c1cnn2C(C)C
The essentials: as §1

Compound in test [9]: CCN(CC)Cc1ccc2cc(COC(=O)Nc3ccc(C(=O)NO)cc3)ccc2c1 [givinostat]
The essentials:
as §1

Compound in test [10]: CCN(CCCOc1ccc2c(Nc3cc(CC(=O)Nc4cccc(F)c4)[nH]n3)ncnc2c1)CCOP(=O)(O)O [barasertib]
The method, boiled down:
as §1

Compound in test [11]: CC[C@@H]1C(=O)N(C)c2cnc(Nc3ccc(C(=O)NC4CCN(C)CC4)cc3OC)nc2N1C1CCCC1
The method, boiled down: as §1

Compound in test [12]: CC[C@@H]1C(=O)N(C)c2cnc(Nc3ccc(C(=O)N[C@H]4CC[C@H](N5CCN(CC6CC6)CC5)CC4)cc3OC)nc2N1C(C)C [volasertib]
The method, boiled down: as §1

Compound in test [13]: CC[C@H](C)N1C=C(C2=C(C=C(C=C21)C3=CN=C(C=C3)N4CCNCC4)C(=O)NCC5=C(C=C(NC5=O)C)C)C
The method, boiled down: as §1

Compound in test [14]: CC[C@H](C)[C@@H](C(=O)N[C@@H]([C@@H](C)O)C(=O)N[C@@H](CC(C)C)C(=O)[C@]1(CO1)C)NC(=O)[C@H]([C@@H](C)CC)N(C)C(=O)C [epoxomicin]
The method, boiled down: as §1

Compound in test [15]: CCn1c(C(=O)N(C2CC2)C2CC2)cc2c3c(ncn3C)c(Nc3cc(C)n(C)n3)nc21
The method, boiled down: as §1

Compound in test [16]: CCn1cc(-c2ccnc3[nH]c(-c4cccc(CN(C)C)c4)cc23)c(-c2ccc(NC(=O)N(C)C)cc2)n1
The method, boiled down: as §1

Compound in test [17]: CN(C)CC(=O)Nc1ccc2[nH]c(=O)c3ccccc3c2c1
The essentials:
as §1

Compound in test [18]: CN(CCOC1=CC=C(C=C1)C[C@H]2C(=O)NC(=O)S2)C3=CC=CC=N3 (racemic) [rosiglitazone]
The essentials: as §1

Compound in test [19]: CN1C2=C(C3=C1C(=O)N(N=C3)CC4=CC(=CC=C4)N)SC(=C2)S(=O)C
The essentials: as §1

Compound in test [20]: CN1CCC(CNc2ccc3ncc(-c4cccc(OC(F)(F)F)c4)n3n2)CC1
The essentials:
as §1

The full data set covers some 7,900 targets. This sample favours those with a hit. About 0.6% of all pairs of compound and target were hits. Values without a mark were called inactive.

UniProt Q12768, sequence (Q12768 whole entry, looked up): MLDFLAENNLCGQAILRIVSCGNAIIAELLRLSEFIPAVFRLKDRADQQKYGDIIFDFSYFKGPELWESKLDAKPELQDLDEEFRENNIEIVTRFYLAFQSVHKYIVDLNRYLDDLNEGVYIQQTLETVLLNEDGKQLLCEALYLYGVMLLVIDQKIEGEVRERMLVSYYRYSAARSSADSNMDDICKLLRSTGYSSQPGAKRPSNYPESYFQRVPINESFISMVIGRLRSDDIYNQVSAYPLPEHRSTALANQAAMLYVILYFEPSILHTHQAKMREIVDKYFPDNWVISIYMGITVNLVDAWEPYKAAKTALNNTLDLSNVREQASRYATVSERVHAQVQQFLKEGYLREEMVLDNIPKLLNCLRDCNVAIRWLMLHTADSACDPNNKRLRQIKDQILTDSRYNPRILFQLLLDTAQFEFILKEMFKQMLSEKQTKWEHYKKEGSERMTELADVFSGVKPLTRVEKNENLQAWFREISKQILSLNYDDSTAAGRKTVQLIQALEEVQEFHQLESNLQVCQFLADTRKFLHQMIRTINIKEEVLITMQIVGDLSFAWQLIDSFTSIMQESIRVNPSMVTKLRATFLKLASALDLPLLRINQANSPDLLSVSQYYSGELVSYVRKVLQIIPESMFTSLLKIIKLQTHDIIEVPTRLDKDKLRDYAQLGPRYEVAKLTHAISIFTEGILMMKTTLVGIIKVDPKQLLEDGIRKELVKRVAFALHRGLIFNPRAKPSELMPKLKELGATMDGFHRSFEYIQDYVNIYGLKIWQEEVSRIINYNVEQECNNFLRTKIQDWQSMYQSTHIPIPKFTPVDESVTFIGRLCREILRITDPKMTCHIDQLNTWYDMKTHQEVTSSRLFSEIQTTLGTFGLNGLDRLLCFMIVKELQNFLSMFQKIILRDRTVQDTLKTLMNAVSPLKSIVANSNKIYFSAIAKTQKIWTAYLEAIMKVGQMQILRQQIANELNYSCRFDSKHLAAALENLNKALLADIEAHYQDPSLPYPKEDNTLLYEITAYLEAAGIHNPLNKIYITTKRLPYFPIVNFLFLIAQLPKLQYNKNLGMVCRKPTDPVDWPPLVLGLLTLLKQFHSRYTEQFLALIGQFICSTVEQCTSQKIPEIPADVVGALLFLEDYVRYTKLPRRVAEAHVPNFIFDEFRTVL
UniProt Q93008, sequence (Q93008 whole entry, looked up): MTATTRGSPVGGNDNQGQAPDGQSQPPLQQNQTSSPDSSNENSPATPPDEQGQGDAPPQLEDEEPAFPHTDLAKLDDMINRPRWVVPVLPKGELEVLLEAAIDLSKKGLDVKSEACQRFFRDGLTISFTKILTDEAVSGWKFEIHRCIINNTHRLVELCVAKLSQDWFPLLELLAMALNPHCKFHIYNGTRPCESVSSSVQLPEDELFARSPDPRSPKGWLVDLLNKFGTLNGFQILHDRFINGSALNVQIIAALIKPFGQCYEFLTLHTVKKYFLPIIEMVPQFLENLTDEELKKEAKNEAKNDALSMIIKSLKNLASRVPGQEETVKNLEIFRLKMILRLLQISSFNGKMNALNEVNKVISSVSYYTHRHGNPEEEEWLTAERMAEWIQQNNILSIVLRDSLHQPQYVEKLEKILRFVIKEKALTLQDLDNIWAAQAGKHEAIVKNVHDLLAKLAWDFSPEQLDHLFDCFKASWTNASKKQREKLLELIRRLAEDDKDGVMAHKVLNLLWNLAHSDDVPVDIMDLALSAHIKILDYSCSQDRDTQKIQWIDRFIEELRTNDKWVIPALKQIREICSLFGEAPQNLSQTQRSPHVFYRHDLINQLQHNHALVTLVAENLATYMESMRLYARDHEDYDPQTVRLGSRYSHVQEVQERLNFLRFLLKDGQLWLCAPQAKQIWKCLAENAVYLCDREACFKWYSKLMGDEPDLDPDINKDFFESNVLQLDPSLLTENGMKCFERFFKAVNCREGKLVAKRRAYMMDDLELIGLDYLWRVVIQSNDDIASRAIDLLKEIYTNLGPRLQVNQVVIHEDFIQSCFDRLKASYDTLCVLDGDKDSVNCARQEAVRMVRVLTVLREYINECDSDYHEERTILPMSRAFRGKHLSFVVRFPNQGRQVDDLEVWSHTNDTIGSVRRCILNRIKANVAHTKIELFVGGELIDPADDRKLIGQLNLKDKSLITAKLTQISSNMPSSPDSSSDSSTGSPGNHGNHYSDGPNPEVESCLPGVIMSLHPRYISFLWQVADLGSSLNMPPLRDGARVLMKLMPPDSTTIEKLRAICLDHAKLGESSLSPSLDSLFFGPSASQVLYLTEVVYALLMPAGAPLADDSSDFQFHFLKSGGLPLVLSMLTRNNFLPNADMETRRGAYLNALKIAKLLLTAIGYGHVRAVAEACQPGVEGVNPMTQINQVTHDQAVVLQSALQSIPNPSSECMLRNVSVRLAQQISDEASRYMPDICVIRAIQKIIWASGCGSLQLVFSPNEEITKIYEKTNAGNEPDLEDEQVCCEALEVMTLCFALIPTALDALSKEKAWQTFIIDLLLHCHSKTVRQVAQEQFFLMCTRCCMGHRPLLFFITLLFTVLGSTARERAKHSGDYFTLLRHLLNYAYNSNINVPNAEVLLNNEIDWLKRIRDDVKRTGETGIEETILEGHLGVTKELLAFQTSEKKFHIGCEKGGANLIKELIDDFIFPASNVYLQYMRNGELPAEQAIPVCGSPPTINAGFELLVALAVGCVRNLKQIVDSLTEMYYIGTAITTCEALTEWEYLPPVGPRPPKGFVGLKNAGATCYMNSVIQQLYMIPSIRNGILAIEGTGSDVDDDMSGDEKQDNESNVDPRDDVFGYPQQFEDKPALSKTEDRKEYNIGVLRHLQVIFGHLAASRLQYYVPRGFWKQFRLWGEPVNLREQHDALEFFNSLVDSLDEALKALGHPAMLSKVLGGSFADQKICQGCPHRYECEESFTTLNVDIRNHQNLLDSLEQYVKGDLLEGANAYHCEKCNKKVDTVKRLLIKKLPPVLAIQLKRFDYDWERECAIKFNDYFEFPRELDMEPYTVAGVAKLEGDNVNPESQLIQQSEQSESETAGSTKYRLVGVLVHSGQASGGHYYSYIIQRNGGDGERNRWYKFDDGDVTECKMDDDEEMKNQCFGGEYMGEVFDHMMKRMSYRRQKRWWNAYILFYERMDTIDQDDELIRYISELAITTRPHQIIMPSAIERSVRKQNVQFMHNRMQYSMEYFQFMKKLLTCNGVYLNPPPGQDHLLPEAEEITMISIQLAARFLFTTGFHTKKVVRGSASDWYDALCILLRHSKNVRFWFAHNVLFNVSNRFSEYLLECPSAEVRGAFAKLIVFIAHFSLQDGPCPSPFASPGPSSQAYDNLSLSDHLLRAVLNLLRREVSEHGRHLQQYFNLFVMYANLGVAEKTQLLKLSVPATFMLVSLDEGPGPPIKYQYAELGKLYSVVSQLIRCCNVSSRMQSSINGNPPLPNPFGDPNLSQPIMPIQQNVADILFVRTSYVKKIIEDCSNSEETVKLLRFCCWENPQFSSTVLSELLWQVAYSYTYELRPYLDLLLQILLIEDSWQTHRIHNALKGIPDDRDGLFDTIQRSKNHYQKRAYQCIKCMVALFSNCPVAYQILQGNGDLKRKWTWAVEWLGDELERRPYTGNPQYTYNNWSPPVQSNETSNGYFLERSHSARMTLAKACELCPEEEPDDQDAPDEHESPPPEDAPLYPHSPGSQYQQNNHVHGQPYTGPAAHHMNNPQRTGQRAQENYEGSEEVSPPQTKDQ
UniProt Q5R3I4, sequence (Q5R3I4 whole entry, looked up): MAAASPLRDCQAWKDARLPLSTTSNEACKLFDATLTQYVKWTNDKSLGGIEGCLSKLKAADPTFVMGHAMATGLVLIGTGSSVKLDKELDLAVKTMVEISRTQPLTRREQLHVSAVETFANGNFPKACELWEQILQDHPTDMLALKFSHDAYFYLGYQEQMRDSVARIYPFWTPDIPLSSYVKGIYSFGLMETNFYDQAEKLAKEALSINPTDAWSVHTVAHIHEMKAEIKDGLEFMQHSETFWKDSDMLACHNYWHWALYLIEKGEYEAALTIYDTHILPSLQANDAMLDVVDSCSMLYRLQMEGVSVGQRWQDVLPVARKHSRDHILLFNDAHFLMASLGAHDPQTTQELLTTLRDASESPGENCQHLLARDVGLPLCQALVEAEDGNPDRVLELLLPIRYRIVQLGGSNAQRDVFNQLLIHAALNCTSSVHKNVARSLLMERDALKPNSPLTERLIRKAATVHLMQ
UniProt O60784, sequence (O60784 whole entry, looked up): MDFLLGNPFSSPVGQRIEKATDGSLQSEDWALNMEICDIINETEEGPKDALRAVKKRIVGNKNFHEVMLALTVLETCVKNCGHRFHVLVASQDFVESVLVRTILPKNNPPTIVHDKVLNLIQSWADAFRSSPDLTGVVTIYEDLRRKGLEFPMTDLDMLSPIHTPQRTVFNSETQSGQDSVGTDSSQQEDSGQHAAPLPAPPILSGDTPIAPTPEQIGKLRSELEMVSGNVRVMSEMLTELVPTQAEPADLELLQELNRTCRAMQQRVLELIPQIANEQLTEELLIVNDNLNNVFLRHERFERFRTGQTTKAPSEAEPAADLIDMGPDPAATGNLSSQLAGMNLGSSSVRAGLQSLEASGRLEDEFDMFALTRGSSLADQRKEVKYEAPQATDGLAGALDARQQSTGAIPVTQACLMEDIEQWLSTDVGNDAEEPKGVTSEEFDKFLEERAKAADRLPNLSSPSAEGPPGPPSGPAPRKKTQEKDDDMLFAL
UniProt Q7Z7E8, sequence (Q7Z7E8 whole entry, looked up): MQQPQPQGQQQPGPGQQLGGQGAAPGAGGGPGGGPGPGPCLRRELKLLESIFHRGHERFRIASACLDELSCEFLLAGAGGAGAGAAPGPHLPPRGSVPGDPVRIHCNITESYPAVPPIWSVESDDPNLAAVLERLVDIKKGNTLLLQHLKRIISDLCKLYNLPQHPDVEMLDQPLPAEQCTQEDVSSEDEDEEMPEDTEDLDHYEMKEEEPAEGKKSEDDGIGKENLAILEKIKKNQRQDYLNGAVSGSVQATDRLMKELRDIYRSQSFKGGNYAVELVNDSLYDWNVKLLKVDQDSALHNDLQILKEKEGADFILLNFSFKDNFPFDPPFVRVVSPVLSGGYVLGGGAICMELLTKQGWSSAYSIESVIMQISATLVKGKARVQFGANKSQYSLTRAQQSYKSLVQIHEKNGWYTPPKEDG

In the case of TTC38 (UniProt Q5R3I4), the log2 fold change in test [1] is -0.039; in test [2], 0.405; in test [3] it was 0.127; in test [4], 0.019; in [5], 1.05 (active); in test [6], 0.031. The log2 fold change in test [7] was 0.012; in test [8] it was 0.141; in test [9], 0.938 (active); in [10], 0.023; in test [11] it was 0.076; in test [12], 0.253. Further, the log2 fold change in test [13] was 0.041; in test [14] it was 0.012; in [15] it was -0.017; in [16], -0.05; in [17], 0.136; in test [18], -0.015. Further, the log2 fold change in test [19] was -0.049; in test [20] it was -0.039.
Consider TOM1 isoform 2 (UniProt O60784), for which the log2 fold change in test [1] is 0.17; in test [2], 0.026; in test [3], 0.02; in test [4], 0.051; in [5], -0.028; in [6] it was 0.17. Further, the log2 fold change in [7] was 0.041; in test [8] it was 0; in test [9], 0.013; in test [10], -0.01; in test [11], -0.056; in test [12] it was -0.196. Further, the log2 fold change is 0.037 in test [13]; -0.035 in test [14]; -0.018 in test [15]; -0.082 in [16]; 0.026 in [17]; 0.001 in [18]. The log2 fold change is 0.006 in test [19] and -0.274 in test [20].
In the case of WAPL isoform 3 (UniProt Q7Z5K2), the log2 fold change is -0.038 in test [1]; -0.109 in test [2]; 0.056 in [3]; -0.006 in test [4]; -0.134 in [5]; 0.097 in test [6]. The log2 fold change is 0.083 in test [7]; -0.054 in test [8]; 0.149 in test [9]; 0.201 in test [10]; -0.183 in [11]; -0.61 (active) in test [12]. Further, the log2 fold change is 0.164 in test [13]; 0.101 in test [14]; -0.038 in [15]; 0.015 in test [16]; 0.104 in test [17]; -0.06 in [18]. Further, the figures for the log2 fold change in test [19] and in test [20] were -0.018 and -0.246, respectively.
With USP9X (UniProt Q93008), the log2 fold change in [1] was -0.015; in [2], -0.02; in test [3], -0.009; in test [4] it was 0.023; in [5], 0.015; in test [6] it was 0.019. The log2 fold change was 0.075 in test [7]; 0.007 in test [8]; 0.025 in test [9]; 0.043 in [10]; -0.108 in test [11]; -0.382 (active) in [12]. Moreover, the log2 fold change in test [13] was 0.038; in [14] it was 0.01; in test [15], -0.027; in [16], -0.056; in test [17], 0.01; in test [18] it was 0.037. For the same target, the figures for the log2 fold change in test [19] and in test [20] were -0.028 and -0.21, respectively.
Regarding TXN2 (UniProt Q99757), the log2 fold change in test [1] is -0.05; in test [2] it was -0.018; in test [3], -0.009; in test [4], 0.036; in test [5], 0.093; in [6], 0.006. In addition, the log2 fold change was -0.048 in test [7]; 0.095 in test [8]; -0.046 in [9]; 0.009 in test [10]; -0.037 in test [11]; 0.051 in [12]. Besides, the log2 fold change was -0.029 in test [13]; 0.082 in test [14]; -0.038 in [15]; -0.089 in test [16]; -0.096 in test [17]; -0.027 in test [18]. The log2 fold change in test [19] was 0.03; in test [20], 0.083.
UBE2Q1 (UniProt Q7Z7E8): the log2 fold change in test [1] is 0.093; in [2], -0.041; in test [3], -0.003; in test [4] it was -0.037; in test [5], 0.008; in test [6], 0.011. The log2 fold change in test [7] is 0.114; in [8], -0.031; in [9], 0.022; in [10] it was 0.068; in test [11], -0.087; in [12], -0.295 (active). Further, the log2 fold change in [13] is 0.015; in test [14], -0.042; in [15], -0.075; in test [16], -0.048; in test [17] it was 0.027; in test [18], 0.061. For the same target, the log2 fold change in test [19] is -0.007; in [20], -0.212.
With WASHC5 (UniProt Q12768), the log2 fold change in [1] is -0.011; in test [2], -0.011; in test [3], 0; in [4], -0.006; in test [5], 0.052; in test [6], 0.004. Besides, the log2 fold change in test [7] was 0.004; in test [8], 0.065; in test [9] it was 0.085; in [10] it was 0.077; in [11], -0.109; in [12], -0.268. Also, the log2 fold change was 0.09 in test [13]; 0.049 in test [14]; -0.061 in [15]; 0.035 in test [16]; 0.045 in test [17]; 0.008 in test [18]. The log2 fold change in [19] was -0.006; in test [20], -0.114.
